# In PubChem BioAssay (NCI):
# Compounds without any hit were thinned out: in the full panel of roughly 83,000, 20% have a hit.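 Testing used 96-well plates and a 48-hour single-concentration exposure. Example: -40 means 40% of the starting cells died.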 Unmarked numbers belong to inactive results. The source made the active and inactive calls. How the source made its calls: active means growth percent below 10; inactive means the rest.
# Assays:
# Experiment in all cases: NCI-60 one-dose screen, 48 h (100 = growth as untreated, 0 = no growth, -100 = all killed)
# Settings in all cases: 10 µM unless noted
# T-47D breast = test system: T-47D breast
# BT-549 breast = test system: BT-549 breast
# MDA-MB-435 melanoma = test system: MDA-MB-435 melanoma
# SW-620 colon = test system: SW-620 colon
# MCF7 breast = test system: MCF7 breast
# HCT-116 colon = test system: HCT-116 colon
# HCC-2998 colon = test system: HCC-2998 colon
# KM12 colon = test system: KM12 colon
Structure (SMILES),growth (T-47D breast),growth (BT-549 breast),growth (MDA-MB-435 melanoma),growth (SW-620 colon),growth (MCF7 breast),growth (HCT-116 colon),growth (HCC-2998 colon),growth (KM12 colon)
c1cc2[nH]ncc2cc1-c1nc2ccc3[nH]ncc3c2c2c1CCC2,56.8%,38.3%,-7.86% (active),12.6%,32%,16.9%,73.7%,31.4%
O=c1ccn(-c2ncnc3nc[nH]c23)cc1,84%,98.9%,102%,96%,88%,96.5%,106%,91.8%
COC(=O)C(Sc1ccc(Cl)cc1)C1SC(=S)N(Cc2ccccc2)C1=O (stereo unspecified),81.7%,84.1%,90.4%,98.3%,77.2%,89.7%,103%,99.6%
COc1cc(NCCCCCN)c2ncccc2c1,96.2%,113%,114%,99.4%,83.2%,89.1%,125%,109%
Fc1ccc(Nc2nc(NCCNc3ccnc4cc(Cl)ccc34)nc(N3CCOCC3)n2)cc1,83.3%,81.9%,28.2%,47.1%,55%,37.3%,-51.2% (active),78.6%
CN(CCCCN(C[C@H]1Cc2ncccc2CN1)[C@H]1CCCc2cccnc21)C1CCC(F)(F)CC1,99.2%,85.8%,108%,98.7%,83.7%,71.1%,88.7%,88%
CCCCCCCCCCCCNC(=O)[C@H]1CSC(c2cc(Br)cs2)N1 (stereo partly specified),39.4%,-58.4% (active),-90.3% (active),-34.2% (active),49%,-82% (active),54.3%,-55.3% (active)
C=C(C)[C@@H]1CC[C@]2(C(=O)N3CCNCC3)CC[C@]3(C)[C@H](CC[C@@H]4[C@@]5(C)C/C(=C/c6ccncc6)C(=O)C(C)(C)[C@@H]5CC[C@]43C)[C@@H]12,102%,105%,105%,109%,79.7%,102%,109%,109%
C=C1CC2(OC1=O)C(=O)N(CCCN1C(=O)C3(CC(=C)C(=O)O3)c3ccccc31)c1ccccc12 (stereo unspecified),4.15% (active),33.5%,-17.1% (active),-67.4% (active),-18.9% (active),-8.31% (active),86.2%,72.9%
O=c1ccn(C2CC(O)C(O)C(CO)O2)c(=O)[nH]1 (stereo unspecified),102%,114%,116%,114%,97.4%,107%,117%,121%
COc1cc(-c2ncn(/C=C\C(=O)OC(C)C)n2)cc(C(F)(F)F)c1,16.3%,-62.6% (active),-34.7% (active),0.254% (active),-24.5% (active),2.85% (active),-39.8% (active),0.0792% (active)
O=C1CS/C(=N\Nc2cc(=O)[nH]c3ccccc23)N1c1ccccc1,89.6%,95.3%,82.9%,92.9%,92%,89.7%,96%,98.8%
FC(F)(F)c1ccccc1-c1cn2c(ccc3ccccc32)n1,104%,80.8%,-25.3% (active),44.2%,77.4%,74.9%,99.2%,87%
O=c1[nH]c(Nc2ccc(S(=O)(=O)O)cc2)nc2nc(Nc3ccc(NC(=S)Nc4ccccc4)cc3)nc(-c3ccc(O)cc3O)c12,90.7%,152%,111%,107%,107%,109%,112%,95.2%
c1ccc(-c2nc(N3CCNCC3)c3nc(-c4ccccc4)oc3n2)cc1,-56.6% (active),97.5%,-93.7% (active),-78.8% (active),-69.2% (active),-89.4% (active),-90.3% (active),-86.1% (active)
O=C(Nc1ccc2c(c1)OCO2)C(=O)c1c[nH]c2cc(F)ccc12,46.7%,70.3%,34.7%,34.3%,57.7%,56.7%,25.3%,27.1%

Structure (SMILES),growth (T-47D breast),growth (BT-549 breast),growth (MDA-MB-435 melanoma),growth (SW-620 colon),growth (MCF7 breast),growth (HCT-116 colon),growth (HCC-2998 colon),growth (KM12 colon)
C/C(=N/NC(=S)Nc1ccccc1)c1nc2ccc(Cl)cc2[nH]1,-68.3% (active),-94.9% (active),-84.5% (active),-76.9% (active),-85.4% (active),-27% (active),-89.9% (active),-82.5% (active)
O=C1/C(=C/c2ccc(Cl)cc2)CN(C(=O)CCN2CCC(=NO)CC2)C/C1=C\c1ccc(Cl)cc1,-37.2% (active),-88% (active),-94.7% (active),-61.1% (active),-53.3% (active),-48% (active),-76.1% (active),-86.1% (active)
COc1ccc(-c2nc(-c3nc4cc(C)c(C)cc4[nH]3)cc3c2[nH]c2ccccc23)cc1,52.1%,70.9%,49.2%,77.3%,39.1%,18.1%,16.6%,44.2%
C=C1C(=O)O[C@H]2[C@H]1CC/C(Cn1cc(-c3cccc(Cl)c3)nn1)=C\CC[C@@]1(C)O[C@@H]21,-43.7% (active),-49.5% (active),-78.6% (active),-77.8% (active),-46.8% (active),-84.8% (active),-85.5% (active),12.9%
Cc1ccc(S(=O)(=O)C2=C3C(=C(c4ccccc4)c4ccccc43)CN(S(=O)(=O)c3ccc(C)cc3)C2)cc1,12%,-1.45% (active),74.2%,-17.7% (active),37.6%,8.4% (active),88.9%,64.1%
C=C1C(=O)O[C@H]2[C@H]1CC/C(Cn1cc(CNC(=O)c3cc4ccccc4[nH]3)nn1)=C\CC[C@@]1(C)O[C@@H]21,48.7%,87.9%,26.5%,-32.5% (active),9.93% (active),4.22% (active),96%,68.9%
Cc1ccc(/C=C2\CN(C(=O)CCN3CCC(=NO)CC3)C/C(=C\c3ccc(C)cc3)C2=O)cc1,16.4%,11.2%,-39.8% (active),-34.1% (active),-3.62% (active),-74.5% (active),-70.7% (active),-75.3% (active)
N/C(=N\C(N)=N\c1nc2ccccc2s1)c1ccncc1,65.4%,61.7%,1.82% (active),35.2%,42.4%,47.7%,79.1%,52.1%
O=C(CSC1CCc2ccccc21)N/N=C/c1ccccc1O (stereo unspecified),40.3%,68.9%,71.7%,52.9%,19.2%,31.5%,66.7%,41%
CN1CCN(Cc2ccc(NC(=O)c3cncc(C#Cc4cnc(N)c5ccncc45)c3)cc2C(F)(F)F)CC1,43.2%,49.2%,9.96% (active),3.27% (active),35.6%,8.86% (active),33%,9.68% (active)
NC1=NN(O)C2=CC([N+](=O)[O-])C=CC2=N1 (stereo unspecified),101%,104%,109%,110%,96.1%,107%,97.2%,103%
COc1ccc(CN2CCc3c(Sc4ccccc4)nc(N)nc3C2=O)c(OC)c1,33.9%,23.4%,60.6%,81.2%,43.7%,42.7%,86.2%,84.9%
CCCCCCCCCCCC(=O)NCCC[N+](C)(C)CC(=O)[O-],92%,85.5%,88.7%,109%,99.8%,89.9%,96%,86.6%
O=C(NNC(=S)Nc1ccccc1)c1cc2ccc1CCc1ccc(cc1)CC2,53.6%,80.4%,70.3%,63.6%,61.7%,44.5%,70.2%,77.1%
O=C1NN(C(=O)c2ccc(Cl)cc2)C(c2ccccc2)=N/C1=C\c1ccc(F)cc1,80.7%,78.9%,91.5%,42.5%,98.2%,62.9%,95.3%,59.1%
C=C[C@@H]1C[C@@H]2Cc3c(C)cc(C)cc3N1O2,115%,112%,101%,102%,97.6%,104%,103%,104%
